For 30 compounds, growth results are on record in PubChem BioAssay (NCI).

Experiment in all cases: NCI-60 one-dose screen, 48 h (100 = growth as untreated, 0 = no growth, -100 = all killed)
Details in all cases: 10 µM unless noted

Experiment [1] concerns DU-145 prostate.
For experiment [2], the system named is K-562 leukemia.
The test system of experiment [3] is MDA-MB-231 breast.
For experiment [4], the system named is RXF 393 renal.
Experiment [5] relates to SF-268 CNS.
For experiment [6], the system named is SF-295 CNS.
Experiment [7] has as its system SF-539 CNS.
Experiment [8] relates to UACC-257 melanoma.
The test system of experiment [9] is M14 melanoma.
Experiment [10] concerns MALME-3M melanoma.

The panel holds about 83,000 compounds, 20% with a hit somewhere; the sample as a whole holds those more often.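 Results are percent growth after 48 hours of single-concentration exposure. 100 means growth as in untreated cells, lower positive values show inhibition; negative values down to -100 show cell death.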 A number with no mark means an inactive call. Active and inactive are the calls of the source. How the source made its calls: active means growth percent below 10; inactive means the rest.

For `O=S(Cc1ccccc1)/C(=C/NC(=S)Nc1ccccc1)c1ccccc1` (centres undefined), the growth is 104% in experiment [1]; 106% in experiment [2]; 108% in experiment [3]; 116% in experiment [4]; 99.2% in experiment [5]; 114% in experiment [6]. The growth in experiment [7] was 99.7%; in experiment [8], 98%; in [9], 98.5%.
For the compound `O=S(=O)(O)c1ccc(O)c(C2CCCCC2)c1`, the growth in experiment [1] was 112%; in experiment [2], 123%; in experiment [3] it was 112%; in experiment [4], 105%; in [5], 105%; in experiment [6], 100%. The growth in experiment [7] was 98.2%; in experiment [8], 99.3%; in [9], 101%.
`C=C1C(=O)C2CCN1CC2`: the growth is 103% in experiment [1]; 57.3% in experiment [2]; 125% in [3]; 89.6% in [4]; 102% in experiment [5]; 96.1% in experiment [6]. For the same compound, the figures for the growth in experiment [7], in experiment [8] and in experiment [9] were 102%, 108% and 92.3%, respectively.
For `COc1cc(OC)c(NC(=O)C(Sc2nc(C)cc(C)c2C#N)c2ccccc2)cc1Cl` (centres undefined), the growth in [1] is 102%; in experiment [2], 105%; in experiment [3], 106%; in experiment [4] it was 73.5%; in experiment [5] it was 85.9%; in [7], 83.8%. Besides, the growth in [8] was 114%; in experiment [9] it was 97.1%.
`COc1cccc(N=CNc2cccc(OC)c2)c1`: the growth in experiment [1] was 107%; in experiment [2] it was 66%; in [3], 91.9%; in [4], 105%; in experiment [5], 105%; in experiment [6] it was 112%. Moreover, the growth is 98.3% in experiment [7], 106% in experiment [8] and 104% in [9].
`c1cc(CNCCNCc2ccncc2)ccn1`: the growth in [1] was 115%; in [2], 108%; in experiment [3], 104%; in experiment [4], 107%; in experiment [5], 104%; in experiment [6], 104%. The growth in experiment [7] is 105%; in [8], 93.7%; in experiment [9] it was 109%.
As for `CCOc1ccncc1[N+](=O)[O-]`, the growth was 108% in experiment [1]; 100% in [2]; 114% in [3]; 113% in experiment [4]; 103% in experiment [5]; 108% in experiment [6]. In addition, the growth was 108% in experiment [7], 95.2% in experiment [8] and 106% in experiment [9].
As to `COCC(N)=O`, the growth was 98.4% in [1]; 91.8% in experiment [2]; 108% in experiment [3]; 108% in experiment [4]; 103% in experiment [5]; 102% in [6]. In addition, the values for the growth in [7], in experiment [8] and in [9] were 96%, 116% and 105%, respectively.
As to `Cc1ccc(NCN2C(=O)c3ccccc3C2=O)c(C)n1`, the growth is 107% in experiment [1]; 108% in [2]; 115% in experiment [3]; 114% in experiment [4]; 105% in experiment [5]; 106% in experiment [6]. Further, the growth is 116% in experiment [7], 105% in experiment [8] and 97.6% in experiment [9].
On to `CCCCNc1ccc(-c2ccc(NCCCC)cc2)cc1`, for which the growth is 83.1% in experiment [1]; 46.7% in experiment [2]; 84.1% in experiment [3]; 79.7% in experiment [4]; 70% in experiment [5]; 57.4% in experiment [6]. The growth in [7] is 49.5%; in experiment [8] it was 70.7%; in experiment [9], 71.7%.
Regarding `CC(=O)NNC(=S)N/C=C/c1c(C)ccc([N+](=O)[O-])c1[N+](=O)[O-]`, the growth was 104% in experiment [1]; 102% in [2]; 99.3% in experiment [3]; 105% in [4]; 96.7% in experiment [5]; 103% in experiment [6]. Besides, the results for the growth in experiment [7], in experiment [8] and in [9] were 99.7%, 99.6% and 89.6%, respectively.
As to `CC(=O)NNC(=S)/N=C\C(C(=O)c1ccccc1)=C(/O)c1ccccc1`, the growth is 108% in [1]; 101% in experiment [2]; 89.6% in [3]; 97.7% in experiment [4]; 99.2% in [5]; 108% in experiment [6]. Besides, the growth in experiment [7] is 101%; in experiment [8], 102%; in experiment [9], 103%.
Turning to `CC(=O)Nc1ccc(/C=C2\SC(=S)N(/C=C(\C(C)=O)C(N)=O)C2=O)cc1`, the growth was 106% in experiment [1]; 87.8% in [10]; 98.9% in [3]; 93% in [4]; 96.2% in [5]; 93.6% in [6]. For the same compound, the growth in [7] is 92.5%; in experiment [8], 87.8%.
For the compound `CCOC(=N)CC(=O)Nc1cccc(C)c1Cl`, the growth in experiment [1] was 107%; in [2] it was 122%; in experiment [3], 89.5%; in [4], 97.5%; in [5] it was 101%; in [6] it was 97.2%. The figures for the growth in experiment [7], in experiment [8] and in [9] were 99.6%, 103% and 94.9%, respectively.
For the compound `NNC(=O)CCCCl`, the growth in experiment [1] is 108%; in [2], 105%; in experiment [3], 104%; in [4], 96.6%; in [5], 102%; in experiment [6] it was 102%. The growth was 106% in [7], 105% in experiment [8] and 100% in [9].
In the case of `CC(O)C(F)(F)C(F)(F)C(F)(F)F` (centres undefined), the growth was 119% in experiment [1]; 111% in experiment [2]; 118% in experiment [3]; 103% in experiment [4]; 115% in experiment [5]; 96.6% in [7]. The growth in experiment [8] was 107%; in experiment [9], 103%.
Regarding `c1ccc(Oc2c3ccccc3nc3ccccc23)cc1`, the growth in experiment [1] was 8.05% (active); in [2] it was 8.65% (active); in [3], 31.2%; in experiment [4], 25.4%; in experiment [5] it was 22.7%; in [6] it was -39.1% (active). The growth is -19.6% (active) in experiment [7], 56.7% in experiment [8] and -13.2% (active) in experiment [9].
Take `CC(=O)c1cccc(O)c1`: the growth is 105% in [1]; 103% in experiment [2]; 104% in [3]; 112% in [4]; 97.1% in [5]; 101% in experiment [6]. Also, the growth is 98% in [7], 99.3% in [8] and 99.6% in experiment [9].
In the case of `COc1cccc(C(=O)NNC(=O)c2cccc3ccccc23)c1`, the growth is 117% in experiment [1]; 98.4% in experiment [2]; 110% in [3]; 115% in experiment [4]; 110% in experiment [5]; 124% in [6]. For the same compound, the growth in experiment [7] is 114%; in [8] it was 109%; in experiment [9] it was 107%.
With `Oc1cc(O)c2c(c1)O[C@H](c1ccc(O)c(O)c1)[C@@H](O)C2`, the growth in experiment [2] was 104%; in experiment [10], 103%; in experiment [3] it was 98.4%; in [4], 113%; in experiment [6], 97.8%; in experiment [7], 111%. In addition, the results for the growth in [8] and in [9] were 101% and 112%, respectively.
As to `O=C1NC(=O)/C(=C\c2ccncc2)N1`, the growth in experiment [2] was 117%; in experiment [10], 103%; in experiment [3] it was 99.1%; in experiment [4], 102%; in [5], 97.6%; in [6] it was 104%. Besides, the growth in experiment [7] was 92.7%; in experiment [8], 97.7%; in [9], 92.6%.
For `COc1ccc2c(ccc[n+]2C)c1`, the growth was 126% in [1]; 110% in [10]; 101% in experiment [3]; 136% in experiment [4]; 125% in experiment [5]; 114% in [6]. Besides, the growth in experiment [7] is 101%; in [8], 98.2%; in experiment [9] it was 108%.
In the case of `Cn1c(=O)c2nc3c(=O)n(C)c(=O)n(C)c3nc2n(C)c1=O`, the growth is 117% in experiment [1]; 120% in experiment [10]; 109% in experiment [3]; 108% in experiment [5]; 107% in experiment [6]; 91.7% in experiment [7]. Moreover, the growth in experiment [9] was 97%.
On to `CC(=O)OCC1OC(n2cnc3c(=S)nc(N)[nH]c32)C(OC(C)=O)C1OC(C)=O` (centres undefined), for which the growth was 53.1% in experiment [1]; 84.4% in [10]; 63.5% in experiment [3]; 76.8% in [5]; 40% in experiment [6]; 85.7% in [7].
Regarding `O=CNCCc1ccccc1`, the growth in experiment [2] was 89.9%; in [10] it was 130%; in experiment [3] it was 105%; in experiment [4] it was 111%; in [5] it was 110%; in experiment [6] it was 95.8%. In addition, the growth was 115% in experiment [7], 103% in [8] and 102% in experiment [9].
On to `NNC(=O)N/N=C1\C(=O)N(c2nccs2)C(=O)C(=O)C1c1nc2ccccc2s1` (centres undefined), for which the growth in experiment [1] is 103%; in experiment [10] it was 98.7%; in [3], 90.4%; in experiment [4] it was 106%; in experiment [5], 96.3%; in [6] it was 109%. The growth in experiment [7] was 106%; in experiment [8], 68.9%; in experiment [9], 105%.
Turning to `C/C(O)=C(/C=N\C(=S)Nc1ccc(S(=O)(=O)Nc2nccs2)cc1)C(=O)Nc1ccccc1C`, the growth was 93.7% in experiment [2]; 108% in experiment [10]; 87% in experiment [3]; 97.7% in experiment [4]; 88.8% in [5]; 104% in experiment [6]. Also, the growth in experiment [7] was 95.9%; in experiment [8], 109%; in experiment [9], 100%.
On to `CC(=O)C1C(=O)C(=O)N(c2cccc([N+](=O)[O-])c2)C1=O` (centres undefined), for which the growth in experiment [2] was 112%; in [10] it was 124%; in [3] it was 107%; in [4], 110%; in [5], 109%; in experiment [6], 107%. Also, the growth in experiment [7] is 108%; in experiment [8] it was 97.4%; in experiment [9], 104%.
With `C(=C\c1ccncc1)/c1ccncc1`, the growth in experiment [1] was 145%; in experiment [10] it was 87.1%; in experiment [3], 110%; in experiment [5] it was 146%; in experiment [6], 107%; in experiment [7], 104%. In addition, the growth in [8] is 108%; in [9], 105%.
`O=C(NCCc1ccccc1)/C(=C\c1ccc(Cl)cc1Cl)NC(=O)c1ccccc1`: the growth in experiment [2] was 122%; in experiment [10], 79.4%; in [3], 90.8%; in [4], 92.8%; in [5] it was 95%; in [6], 99.5%. Also, the figures for the growth in [7] and in experiment [8] were 94.1% and 96.6%, respectively.
